In all, about 340,000 compounds went through this assay and about 170 (0.05%) were called active. About 26% were inconclusive and are not listed. This excerpt belongs to a sample that is enriched for actives. A number with no mark means an inactive call. The call rests on the fitted dose curve; in most records, active means well fitted inhibition curve with a large enough effect in the signal ratio, with a control signal flat (not every such curve was filed as active); inconclusive means small, poorly fitted or top-dose-only effect, or effect the other way, or a change in a side signal; inactive means flat fitted curve, though single readings scatter; the % refers to the signal ratio.
Test: qHTS Assay to Find Inhibitors of Chronic Active B-Cell Receptor Signaling;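 on activity change, negative = inhibition: plate controls were basal doxycycline-induced cells for no effect and cells given 10 µM MG132 for full effect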
Conditions: ABC-DLBCL IkBa-CBG/CBR reporter, luminescence ratio, 4 h; series mostly up to 46.1 µM; activity change, negative = inhibition: at the top concentration
Excerpt: NIH Molecular Libraries Probe Production Network [MLPCN] NIH Chemical Genomics Center [NCGC] MLPCN Grant: 1 R03 DA031086-01A1 PI Name: Dr. R. Eric Davis NCGC Assay Overview: Diffuse large B-cell lymphoma (DLBCL) is the most common category of non-Hodgkin lymphoma, with ~20,000 new cases per year in the United States. DLBCL should be regarded as a collection of different neoplasms. Microarray gene expression analysis has defined two principal types of DLBCL, named for their similarity to normal B cell stages or activation states: a germinal center B-cell (GCB) type, and an activated B-cell (ABC) type. In ABC-DLBCL, a constitutive high-level activity of the NF-kappaB family of transcription factors has been observed (1) and NF-kappaB target genes are more highly expressed in ABC primary tumors than in GCB tumors. Functional studies have shown a constitutive high-level activity of the IkappaB (inhibitor of kappa-B) kinase (IKK) complex. […] Further analysis of DLBCL primary tumors for NF-kappaB target gene expression imply that although CARD11 is required for constitutive IKK activity in all ABC-DLBCL lines, mutations in CARD11 may be the root cause of IKK activation only in lines or tumors with such mutations. In other words, CARD11 mutations may explain NF-kappaB activation in only 10% of ABC-DLBCL cases. […] This process has been termed 'chronic active BCR signaling' (CABS). The goal of this screen is to find small-molecule inhibitors of the CABS pathway found in ABC-DLBCL lines using a cell-based assay that measures IkappaBalpa stability, which has already been extensively validated in the OCI-Ly3 line (PubChem AID:445; REF: 4). […] The assay uses green (CBG68) and red (CBR) emitting beetle luciferases [Chroma-GloTM developed by Promega Corp.] where the green luciferase is fused to IkappaBalpha and the red luciferase is present in its native state. Both luciferase genes are stably present in the TMD8 human ABC DLBCL cell line, but their expression is under the control of tetracycline-inducible promoters. Following the addition of doxycycline to induce expression of the luciferases, the green luminescence in control cultures rises only slowly because the CBG fusion partner IkappaBalpha is targeted by IKK activity for rapid degradation. In contrast, green luminescence rises rapidly in the presence of proteasome inhibitors or IKK inhibitors. The rise in red luminescence of CBR is not affected by proteasome or IKK inhibitors, and serves as normalization for cell number and nonspecific effects. Compounds were screened as a concentration-titration series that ranged from 46 uM to 3 nM.
NCGC Assay Protocol Summary: Cells were seeded in 1536-well plates at 5000 cells/4uL in IMDM medium containing 0.5% FBS, w/o phenol red, 1% penicillin/streptomycin. Then, 23 nL of compounds or DMSO were delivered to each well using a pin tool. One uL 20ng/ml doxycycline was then dispensed into white solid 1536-well plates and the plates were incubated at 37C/5% C02 in a cell incubator for 4 hrs. Then 4 uL luminescent substrate mix (in-house prepared: 150 mM Tris-Cl, pH 7.6, 3 mM MgCl2, 1% Triton X-100, 5 mM DTT, 0.2 mM CoA, 0.15 mM ATP, 5 mM D-luciferin, final concentrations) was added to each well. The plate was incubated at r.t. for 10-15 min. The plates were measured on a ViewLux plate reader for green luminescence (540/20 nm filter) and red luminescence (618/8 nm filter). The green and red luminescent signals were corrected for red and green luminescence filter overlap using previously determined filter calibration constants (determined using the procedure outlined in the Promega Technical Manual; REF 4). The %Activity was determined from the ratio of corrected green/red luminescent values. MG132 were used as control. […] Red luminescent %Activity was normalized to the difference between red luminesence in basal cells (0%Activity) and zero luminescence (-100% Activity). […]
Potency means the concentration at half of the fitted maximal effect.

| SMILES | activity change, negative = inhibition | Potency |
| --- | --- | --- |
| Cc1ccc(NC(=O)c2cccc(S(=O)(=O)N3CCCc4ccccc43)c2)nc1 | 12.1% |  |
| CSCCC1NC(=O)N(CC(=O)Nc2cccc(S(=O)(=O)N3CCCCCC3)c2)C1=O (stereo not drawn) | -1.39% |  |
| CC(=O)c1ccc(OCCCC(=O)Nc2ccc(C)c(S(=O)(=O)N3CCOCC3)c2)cc1 | -3.66% |  |
| COc1cc(C(c2c(NC(=O)c3ccco3)sc(C)c2C)N2CCOCC2)cc(OC)c1OC (stereo not drawn) | 2.54% |  |
| CCOC(=O)N1CCN(C(=O)c2ccccc2N(Cc2ccccc2)S(=O)(=O)c2ccc(OC)cc2)CC1 |  | 15.8 µM (active) |
| CC(C)(C)OC(=O)C[C@@H]1C/C=C\C[C@@H](CC(=O)N(CCO)Cc2ccccc2)C(=O)N[C@H](Cc2ccccc2)COC1=O | 0.431% |  |
| CC(C)(C)OC(=O)Nc1ccc([C@@H](NC(=O)OC(C)(C)C)C(=O)OC(C)(C)C)cc1 | -1.99% |  |
| COc1ccc(CNC(=O)CCn2cccc2)cc1 | 14.4% |  |
| Cc1ccc(CC(=O)Nc2ccc(S(=O)(=O)N3CCOCC3)cc2)cc1C | -2.28% |  |
| Cc1cccc(C)c1NC(=O)COC(=O)c1c(C)nn(-c2ccccc2)c1C | -0.466% |  |
| COc1ccc(CCN(C)C(=O)C23CC4CC(CC(Cl)(C4)C2)C3)cc1OC | 0.382% |  |
| Cc1cccc(Nc2nnc(SCC(=O)c3c(N)n(C4CC4)c(=O)[nH]c3=O)s2)c1C | 0.765% |  |
| O=C1OC[C@@H]2CCCN2C(=O)[C@H](CC(=O)N(CCO)Cc2ccccc2)C/C=C\CC[C@@H]1Cc1ccc(F)cc1 | 0.374% |  |
| CCOC(=O)[C@@H]1[C@H]2COc3ccc(Br)cc3[C@H]2N2C(=O)N(c3ccc(C)cc3)C(=O)[C@@]12C | -0.0599% |  |
| CN(C)S(=O)(=O)c1cccc(NC(=O)COc2ccc3ccccc3c2)c1 | -4.65% |  |
| CCC1=Nc2cc(C(=O)NCCCN3CCOCC3)ccc2Sc2ccc(Br)cc21 | 2.34% |  |
| CCC(CC)COC(=O)C1=C(C)NC(=O)NC1c1ccc([N+](=O)[O-])cc1 (stereo not drawn) | -8.44% |  |
| CN(C(=O)c1cccc(NC(=O)Cc2ccc([N+](=O)[O-])cc2)c1)C1CCC1 | -5.64% |  |
| Cc1ccc(S(=O)(=O)N2CCN(C(=O)Cn3c(=O)cnc4ccccc43)CC2)c(C)c1 | -0.195% |  |
| O=C1NC(Cc2ccc(O)cc2)c2nc3ccc(Cl)cc3c(=O)n2-c2ccccc21 (stereo not drawn) | -3.14% |  |
| Cc1ccc(S(=O)(=O)N(C)C)cc1NC(=O)CN1c2cccc3cccc(c23)S1(=O)=O | -4.26% |  |
| Cc1c(O)c(C)c2c(c1O)C(=O)C[C@@H](c1ccccc1)O2 | 12.1% |  |
| COC(=O)[C@]1(C)N[C@H](c2ccc(-c3ccc(Cl)c(Cl)c3)cc2)[C@@H]2C(=O)N(C)C(=O)[C@@H]21 | -4.17% |  |
| CN(C(=O)c1cccc(NC(=O)C2CCN(C(=O)OC(C)(C)C)CC2)c1)C1CCC1 | -17.4% |  |
| COc1ccc(-c2nc3c(s2)CCc2onc(-c4ccc(OC)cc4)c2-3)cc1 | 2.16% |  |
| COCCCNC(=O)CC1C[C@H](C(=O)N2CCCCC2)[C@@]2(CCc3ccccc3)c3[nH]c4ccccc4c3CCN2C1=O (stereo partly drawn) | -1.58% |  |
| COc1ccc(/C=C(\C#N)C(=O)NCCCn2ccnc2)cc1 | 0.0871% |  |
| COc1ccc(N2CCN(C(CNS(=O)(=O)c3ccc(C)cc3)c3ccccc3)CC2)cc1 (stereo not drawn) | 4.46% |  |

Source: PubChem BioAssay AID493014 (National Center for Advancing Translational Sciences (NCATS), 2011)
